Data as given in PubChem BioAssay (NCI).
The panel holds about 79,000 compounds, 15% with a hit somewhere; the sample as a whole holds those more often. Cut-off read from the data, not from the text of the source: active = growth inhibition above about 70%; inactive = the rest.

How the values were obtained:
[1] = NCI Yeast Anticancer Drug Screen. Data for the rad50 strain (AID 155);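 note: 0% = growth of vehicle-only cultures of the same strain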; settings: S. cerevisiae rad50 strain growth inhibition; at 50.0 µM; active compounds read high
Outline: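 DNA repair mutant yeast, compound exposure, growth read-out; inhibition is taken relative to vehicle.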

[2] = NCI Yeast Anticancer Drug Screen. Data for the mec2-1 strain (AID 157); settings: S. cerevisiae mec2-1 strain, at 50.0 µM, active compounds read high
Outline: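 Each compound was tested on mec2-1 yeast, a strain altered in DNA damage repair or cell cycle control. Growth inhibition is reported relative to vehicle.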

[3] = NCI Yeast Anticancer Drug Screen. Data for the sgs1 mgt1 strain (AID 161);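 note: 0% = growth of cultures given vehicle only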; settings: S. cerevisiae sgs1 mgt1 strain, at 50.0 µM, active compounds read high
Outline: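 Mutant yeast exposed to compound; growth scored against vehicle-only wells.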

[4] = NCI Yeast Anticancer Drug Screen. Data for the cln2 rad14 strain (AID 165);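 note: 0% = growth equal to vehicle treated cultures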; settings: S. cerevisiae cln2 rad14 strain, at 50.0 µM, active compounds read high
Outline: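 Test compounds were added to cln2 rad14 yeast cultures; inhibition of growth was then determined by comparison with vehicle treatment.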

[5] = NCI Yeast Anticancer Drug Screen. Data for the bub3 strain (AID 167); settings: S. cerevisiae bub3 mutant strain, at 50.0 µM, active compounds read high
Outline: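 In this screen, a yeast mutant lacking normal mitotic checkpoint function is challenged with compound. Relative growth versus vehicle gives the inhibition value.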

[6] = NCI Yeast Anticancer Drug Screen. Data for the mlh1 rad18 strain (AID 175); settings: S. cerevisiae mlh1 rad18 strain growth inhibition; at 50.0 µM; active compounds read high
Outline: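 Inhibition values reflect reduced growth of mutant yeast versus vehicle-treated controls following compound exposure; the mutations affect DNA damage repair.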

Measured: growth inhibition

O=C1CSC(c2ccc(C(F)(F)F)cc2)N1c1nncs1 (stereo unspecified)
inactive: [1] -1.2% | [2] -3.5% | [3] 29% | [4] -1.45% | [5] 12.6% | [6] 24.2%

CCCCCCCCCCCCCCCCCCOC(=O)c1cccnc1
inactive: [1] 23.1% | [2] 10.3% | [3] 15.8% | [4] 20.7% | [5] 23.8% | [6] 27.3%

CC1(C)C=C(N2CCCCC2)C(=O)c2ccccc21
inactive: [1] -9.6% | [2] -2.25% | [3] -12.2% | [4] -16.4% | [5] -9.1% | [6] 5.15%

CC1(O)CCC2CC1C2(C)CO (stereo unspecified)
inactive: [1] 2% | [2] 7.45% | [3] -9.15% | [4] -28.4% | [5] -7.05% | [6] 3.1%

C/C=C1\OC(n2cnc3c(N)ncnc32)C(O)C1O (stereo unspecified)
inactive: [1] -0.3% | [2] -11.8% | [3] -14.9% | [4] 2.5% | [5] -16.2% | [6] -1.8%

COC(=O)C(=O)c1c(-c2ccc(O)c(OC)c2)[nH]c2[nH]n(-c3ccccc3)c(=O)c2c1=O
inactive: [1] 24.6% | [2] -17.2% | [3] -1.75% | [4] -30.1% | [5] 14.8% | [6] 14.5%

O=C1OC(=O)C2C1C1c3ccccc3C2(O)c2ccccc21 (stereo unspecified)
inactive: [1] -1.8% | [2] -17.9% | [3] 0.2% | [4] 2.95% | [5] 6.1% | [6] -0.6%

S=C(Nc1ccccc1)N1CC2C3CCC(O3)C2C1 (stereo unspecified)
inactive: [1] 16.6% | [2] 12.6% | [3] 10.2% | [4] 3.15% | [5] 22.5% | [6] 22.6%

C[C@@H]1CC[C@]2(C(=O)O)CC[C@]3(C)C(=CC[C@@H]4[C@@]5(C)CC[C@H](O)C(C)(C)[C@@H]5CC[C@]43C)[C@@H]2[C@]1(C)O
inactive: [1] 27.1% | [2] 38.5% | [3] 2.75% | [4] 13.5% | [5] 26.4% | [6] -65%

Cc1cccc(CP(Cc2cccc(C)c2)CC2(Cp3c4ccccc4c4ccccc43)COC2)c1
inactive: [1] 18% | [2] -0.8% | [3] 33.4% | [4] 26.9% | [5] 31.6% | [6] 34.5%

CCOC(=O)C(C)N1CCCCCC1 (stereo unspecified)
inactive: [1] -28.8% | [2] -30.4% | [3] -17.8% | [4] -28.5% | [5] -8.25% | [6] -10.8%

COc1ccc(-c2cc(-c3ccccc3)nc(/N=C\c3ccccc3)n2)c(O)c1
inactive: [1] -10.7% | [2] -20.4% | [3] -15.5% | [4] -17.9% | [5] -34.7% | [6] -51.2%

C1=C(c2ccccc2)c2ccccc2CC1
inactive: [1] -10.3% | [2] -7.25% | [3] -0.35% | [4] -3.45% | [5] 2.2% | [6] 3%

CC/C(=N\NS(=O)(=O)c1ccc(C)cc1)c1ccc(Br)cc1
inactive: [1] 27.4% | [2] -7.2% | [3] -1.6% | [4] -7.3% | [5] -3.6% | [6] 3.4%

NCCn1ccnc1
inactive: [1] 13.3% | [2] 1.7% | [3] -1.75% | [4] -19.8% | [5] -3.15% | [6] 1.4%

CCCNc1nc2c(s1)c1c(O)c3c(O)c(C)c4c(c32)C(=O)C(C)(O/C=C\C(OC)C(C)C(OC(C)=O)C(C)C(O)C(C)C(O)C(C)/C=C/C=C(/C)C(=O)N1)O4 (stereo unspecified)
inactive: [1] 8.75% | [2] 9.7% | [3] 3.2% | [4] 10.2% | [5] 14.2% | [6] 17.3%

C=CC1(C(=O)O)CCC(C(C)(C)C)CC1 (stereo unspecified)
inactive: [1] 42.9% | [2] 42% | [3] 31.6% | [4] 36.1% | [5] 21.6% | [6] 13.3%

Nc1nc(N)c2nonc2n1
inactive: [1] -3.7% | [2] -20.8% | [3] -10.8% | [4] -26.2% | [5] -2.85% | [6] 2%

Cn1c(=O)c2c(n(C)c1=O)n(C)c(=O)n2C
inactive: [1] 18.3% | [2] 8.25% | [3] -18.9% | [4] 12.7% | [5] 1.85% | [6] 15.9%

CCOC(=O)NOC1CCCCO1 (stereo unspecified)
inactive: [1] 1.05% | [2] -6.8% | [3] -3.2% | [4] -14.6% | [5] -10.9% | [6] 4.95%

COc1c(N)c(C)nc(Cl)c1C#N
inactive: [1] -10.1% | [2] 2.95% | [3] -2.7% | [4] -1.05% | [5] -0.75% | [6] 8.9%
